Bioassay records (PubChem BioAssay)
Sampled rows, rich in hits. Any-hit rate of the full collection: about 4%.
TROY signal inh: inhibitors of TROY-dependent NF-kB signaling; Q293 LMP1-TROYcd NF-kB luciferase reporter, 4 h; inhibition, % at 10 µM; hit rate 0.98% among 360,000;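 active = compounds whose plate-normalised and pattern-corrected inhibition of the luciferase reporter signal at the single screening dose is 50% or more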
HIF-2a inh: blocks HIF-2a reporter activity; 786-0 RCC cells HIF-2a reporter, luciferase luminescence, overnight; inhibition, % at 18.8 µM; hit rate 0.72% among 360,000; AID 624352;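 active = inhibition of the luminescence signal of 40% or more relative to plate controls, in a single-dose primary screen at 18.75 µM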
TWEAK Fn14 block: TWEAK-Fn14 signaling inhibition; inhibition, % at 10 µM; AID 1159606; hit rate 2% among 360,000; TWEAK-stimulated Fn14 reporter cells, luciferase luminescence, 8 h; in the data active = inhibition above about 50%
KKLEB cytotox: reduces viability of KKLEB cystic fibrosis airway cells. KKLEB CF airway cells viability, ATPlite luminescence, overnight; active compounds read low; cells stimulated with P. aeruginosa culture filtrate. activity change (cytotoxicity), % at 5 µM. hit rate 0.36% among 360,000;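 active = corrected activity change at or below -50% at 5 µM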
CF NFkB inh: inhibitors of cystic fibrosis induced NF-kB; KKLEB NF-kB-GFP reporter, PAF-induced, GFP fluorescence overnight; inhibition, % at 5 µM; hit rate 0.86% among 360,000;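 active = at least 50% inhibition at 5 µM, scaled per plate between neutral and stimulator controls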;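 also: PAF is a Pseudomonas aeruginosa culture filtrate used as stimulus; plate controls were PAF-stimulated DMSO wells for no effect and unstimulated DMSO wells for full effect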
Peg3 promoter: Peg3 promoter activity inhibition | HeLa PEG-Prom luciferase reporter, luminescence, overnight | inhibition, % at 20 µM | hit rate 1.7% among 360,000 | AID 588405;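 active = inhibition of at least 50% at 20 µM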
CF NFkB inh conf: confirmation of cystic fibrosis induced NF-kB inhibitors | shares compounds with CF NFkB inh | KKLEB CF airway cells, PAF-induced NF-kB-GFP fluorescence, overnight | inhibition, % at 5 µM | hit rate 64% among 1,300; in the data active = inhibition above about 40%;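 also: stimulus PAF is a Pseudomonas aeruginosa filtrate and not platelet activating factor; plate controls were DMSO wells with stimulus for no effect and unstimulated DMSO wells for full effect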
An asterisk follows results filed as active; . = no result given; ! = repeats disagree.

SMILES | TROY signal inh | HIF-2a inh | TWEAK Fn14 block | KKLEB cytotox | CF NFkB inh | Peg3 promoter | CF NFkB inh conf
c1cncc(-c2nnc3sc(C4CCCCC4)nn23)c1 | -3.5 | -1.7 | 0.8 | -8.1 | -2.6 | 8.7 | .
O=C(Cc1ccc(S(=O)(=O)N2CCOCC2)s1)NCCc1ccc(F)cc1 | -7.5 | -22.5 | 1.1 | 11.5 | -6.9 | -30.9 | .
CC(=O)Nc1cccc(NC(=O)Cc2cccs2)c1 | -5.2 | 9.3 | 7.6 | 0.8 | 10.2 | 16.1 | .
CCOc1ccc2nc(N/C(N)=N/C(=S)Nc3ccc(C)c(C)c3)nc(C)c2c1 | 4.7 | -8.1 | 19.8 | 9.6 | -21.4 | -1.6 | .
COc1ccc(/C=C/C(=O)c2ccc([N+](=O)[O-])o2)cc1 | -4.2 | -18.6 | 53.8* | -19.3 | 51.1* | 100.7* | -203.3
O=C(N/N=C/c1coc2ccc(Cl)cc2c1=O)c1ccc(O)cc1 | 25.4 | 12.2 | 69.5* | -9.9 | 51.0* | 15.9 | 16.4
Cc1ccc(-c2csc3ncnc(NCCN4CCOCC4)c23)cc1 | 17.8 | 31.1 | 42.2 | -23.0 | 58.4* | 27.2 | 47.2*
CC(C)C[C@H]1CNC(=S)N1C[C@H]1CCCN1C[C@H](Cc1ccccc1)N1C[C@H](Cc2ccc(O)cc2)N(CC2CCCCCC2)C1=S | -1.6 | -7.3 | 12.0 | -46.9 | 61.2* | 98.6* | 44.0*
Cc1ccc(Cc2c(-c3ccc(F)cc3)nc3c(C)cc(Br)cn23)cc1 | 5.3 | -38.9 | 24.6 | -30.5 | 59.0* | 54.8* | 15.9
c1ccc(-[n+]2nc(Nc3cccc4ccccc34)sc2-c2c3ccccc3cc3ccccc23)cc1 | -29.0 | -30.1 | 20.2 | -29.1 | 46.4 | 11.7 | .
C[C@H](O)[C@@H]1C(=O)N2CCc3c([nH]c4ccccc34)[C@@H]2C[C@@H]1N(C)C(=O)c1ccco1 | 4.4 | -21.2 | 13.7 | -6.8 | 6.0 | -30.3 | .
COc1ccccc1Cc1c(-c2ccc(F)cc2)nc2c(C)cc(Br)cn12 | 19.4 | -51.5 | 37.0 | 4.1 | 60.2* | 31.9 | 15.6
CCCCOC(=O)/C=C\C(=O)NC(N)=O | -3.6 | 31.7 | 39.3 | -10.3 | 56.8* | 11.3 | -15.2
CNC(=O)C1CC(=O)N(CCc2ccc(OC)c(OC)c2)C(=Nc2ccc(F)cc2)S1 (configuration not stated) | 2.3 | 14.0 | -4.6 | 3.8 | -2.4 | 18.3 | .
Cc1nc([N+](=O)[O-])c(Sc2nc3ccc([N+](=O)[O-])cc3[nH]2)n1Cc1ccccc1 | 34.2 | 18.8 | 80.5* | -49.8 | 70.3* | -0.2 | 54.7*
CSCCC(NC=O)C(=O)NC(C)C(=O)O (configuration not stated) | -12.7 | -2.2 | -4.1 | 7.0 | 11.0 | -4.8 | .
O=C(c1ccccn1)N1N=C2/C(=C/c3ccccc3)CCCC2C1c1ccccc1 (configuration not stated) | -9.7 | -3.7 | 9.2 | -4.6 | 9.3 | -3.1 | .
COc1ccc(NC(=O)c2cc(C3CCCCN3S(=O)(=O)c3cn(C)cn3)on2)c(C)c1 (configuration not stated) | -8.8 | 2.7 | 2.2 | 14.0 | -33.3 | -13.4 | .
C/C(=N\Nc1cc(N2CCOCC2)ncn1)c1cccc([N+](=O)[O-])c1 | -13.3 | -68.0 | 10.6 | -7.1 | 56.1* | 102.4* | 64.0*
O=C(N/N=C/c1ccc(C(F)(F)F)cc1)c1ccc(O)cc1 | -55.7 | -112.1 | -22.1 | 1.3 | -7.0 | -132.5 | .
COc1cc(NC(=O)c2cc3ccccc3cc2OC)ccc1NC(=O)c1cccs1 | -3.7 | -18.8 | 23.8 | 16.7 | 59.0* | 47.3 | 102.2*
COc1ccc(OC)c(/C=N/n2c(C)nc3ccccc3c2=O)c1 | -30.1 | 6.0 | -13.8 | -6.2 | 4.7 | 11.3 | .
COc1cccc(-c2nnc3sc(C4CCCCC4)nn23)c1 | 51.5* | -74.9 | 64.4* | 3.8 | 85.9* | -27.3 | 96.4*
O=C1NC[C@H](CCCCN2C[C@H](Cc3ccccc3)N(Cc3ccccc3)C(=O)C2=O)N(CCC2CCCCC2)C1=O | 3.1 | -5.9 | 18.5 | . | . | . | .
CCCCCCCCCCCC(=O)c1c(O)cccc1O | 15.5 | 8.1 | -11.1 | -11.7 | 71.4* | 25.6 | 41.5*
SMILES | TROY signal inh | HIF-2a inh | TWEAK Fn14 block | KKLEB cytotox | CF NFkB inh | Peg3 promoter | CF NFkB inh conf
CN1C(=O)c2ccc(C(=O)Nc3ccccc3O)cc2C1=O | 7.3 | -1.8 | -10.8 | 7.6 | -18.4 | 11.8 | .
CCOC(=O)C1CCN(c2cc(C)nc3cc(-c4cccc(F)c4)nn23)CC1 | 32.1 | -2.6 | 14.2 | -0.5 | 0.6 | -3.3 | .
COc1ccc(/C=N/Nc2nc(-c3cccnc3)nc3ccccc23)cc1OC | 9.2 | -93.8 | 6.9 | -1.2 | 64.5* | -1.0 | 68.2*
O=[N+]([O-])c1ccc(/C=N/Nc2ncccc2[N+](=O)[O-])s1 | -21.4 | -65.5 | 10.9 | -1.1 | -5.4 | -59.7 | .
CCCNC(=O)CSCc1nc(-c2ccc(SC)cc2)oc1C | -18.9 | -96.0 | -3.8 | 6.0 | -21.0 | -38.4 | .
Cc1ccc(-c2nnc(CSc3nnc(COc4ccccc4)n3-c3ccccc3)o2)cc1 | -11.0 | -16.2 | -0.6 | 0.3 | 4.5 | -5.6 | .
CC(C)C[C@@H](CN1CCCC1CN1C(=S)NC[C@@H]1Cc1ccc(O)cc1)N1C[C@H](Cc2ccc(O)cc2)N(CC2CCCCC2)C1=S (some centres not stated) | 17.1 | -38.4 | 55.9* | -17.7 | 58.6* | 92.7* | 59.9*
COc1ccc(OC)c(/C=C/C(=O)N2C(=O)c3cccc(N)c3C2=O)c1 | -6.6 | 7.4 | 100.4* | -40.2 | 60.2* | 63.6* | 36.9
O=[N+]([O-])c1cccc(/C=N/Nc2cc(N3CCOCC3)ncn2)c1 | 3.5 | -104.9 | 5.0 | 0.8 | 53.0* | 61.6* | 71.7*
Oc1ccc(C[C@H]2CN([C@@H](Cc3ccc(O)cc3)CN3CCC[C@@H]3CN3C(=S)NC[C@@H]3Cc3ccccc3)C(=S)N2CC2CCCCCC2)cc1 | -12.4 | -29.3 | 61.5* | -35.5 | 58.1* | 100.7* | 19.6
COc1ccccc1Cc1c(-c2ccco2)nc2c(C)cc(Br)cn12 | 10.1 | 92.9* | 69.0* | -46.1 | 66.1* | 97.7* | -253.8
Oc1ccc(C[C@H]2CNC(=S)N2CC2CCCN2C[C@H](Cc2ccccc2)N2C[C@H](Cc3ccc(O)cc3)N(CC3CCCCCC3)C2=S)cc1 (some centres not stated) | -1.2 | -37.2 | 41.1 | -23.9 | 57.6* | 44.7 | 41.5*
Cc1ccc(NC(=O)Nn2cnnc2)cc1Cl | 2.8 | -1.6 | 9.2 | -1.3 | -4.1 | 1.1 | .
